# According to article PMC4336329 (PLoS ONE, 2015):
# Screen size: about 310,000 compounds; about 14,000 (4.5%) showed an effect of 50% or more. The effect is printed as a negative number. Shown is part of a subset that was picked to be rich in strong results.
# Target: human ether-à-go-go-related gene (hERG) potassium channel (human, UniProt Q12809)
# Experiment: primary screen, population patch clamp on CHO cells stably expressing hERG; higher = less effect of the substance
# 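Further: peak tail current of the secondary pulse compared with the same well before compound.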
# human ether-à-go-go-related gene (hERG) potassium channel, sequence (Q12809 whole entry, looked up): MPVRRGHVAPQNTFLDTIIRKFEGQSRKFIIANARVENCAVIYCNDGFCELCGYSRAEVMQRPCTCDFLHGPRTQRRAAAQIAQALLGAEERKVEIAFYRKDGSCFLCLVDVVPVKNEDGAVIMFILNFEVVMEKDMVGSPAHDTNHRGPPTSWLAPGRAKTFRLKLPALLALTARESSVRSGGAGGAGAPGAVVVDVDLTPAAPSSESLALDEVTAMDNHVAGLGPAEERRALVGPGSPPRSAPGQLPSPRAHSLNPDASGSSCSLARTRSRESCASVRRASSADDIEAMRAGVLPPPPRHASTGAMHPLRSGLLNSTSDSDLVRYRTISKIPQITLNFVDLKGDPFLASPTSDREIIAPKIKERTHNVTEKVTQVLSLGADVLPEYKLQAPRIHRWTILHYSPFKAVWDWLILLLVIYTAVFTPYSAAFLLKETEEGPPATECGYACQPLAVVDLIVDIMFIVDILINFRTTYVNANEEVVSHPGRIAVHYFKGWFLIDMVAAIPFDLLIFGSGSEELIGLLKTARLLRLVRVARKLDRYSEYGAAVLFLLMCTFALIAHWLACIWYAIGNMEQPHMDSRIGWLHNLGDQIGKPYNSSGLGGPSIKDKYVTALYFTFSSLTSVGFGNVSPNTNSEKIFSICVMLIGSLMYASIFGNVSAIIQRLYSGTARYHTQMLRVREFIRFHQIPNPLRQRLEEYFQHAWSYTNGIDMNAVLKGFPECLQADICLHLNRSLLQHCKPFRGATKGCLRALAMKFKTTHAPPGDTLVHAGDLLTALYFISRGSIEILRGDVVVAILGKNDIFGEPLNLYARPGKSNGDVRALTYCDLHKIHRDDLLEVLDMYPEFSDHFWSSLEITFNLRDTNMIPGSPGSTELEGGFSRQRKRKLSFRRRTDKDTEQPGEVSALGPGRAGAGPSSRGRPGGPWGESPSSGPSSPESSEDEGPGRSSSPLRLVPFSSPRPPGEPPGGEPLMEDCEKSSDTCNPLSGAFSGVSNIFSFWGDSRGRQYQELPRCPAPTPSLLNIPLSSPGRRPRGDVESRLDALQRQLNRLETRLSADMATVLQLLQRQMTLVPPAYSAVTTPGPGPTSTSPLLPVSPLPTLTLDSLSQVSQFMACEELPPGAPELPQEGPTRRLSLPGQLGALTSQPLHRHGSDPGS
row,SMILES,"hERG current change (%, negative = inhibition) at 10uM"
1,COc1ccc(S(N)(=O)=O)cc1C(=O)NCCCN1CCN(c2ccccc2OC)CC1.CS(=O)(=O)O,2.27%
2,CCc1ccc(CNC(=O)C2CCCN(c3nn4c(=O)cc(C)nc4s3)C2)cc1 (stereo not drawn),-36.2%
3,Cc1ccc(NC(=O)CN(C)C(=O)CCC(=O)c2cccs2)cc1,-16.2%
4,O=C(NCc1ccccc1)c1cccc(OCC(=O)N2CCN(C(=O)c3ccco3)CC2)c1,-41.1%
5,O=C(Nc1ccc(Cl)cc1)c1ccc(CN2CCc3ccccc3C2)cc1,13.7%
6,Cc1ccc(NC(=S)NCc2ccccc2Cl)c(C)c1,2.81%
7,O=C(NCCN1CCN(c2ccccc2F)CC1)c1cccn2c(=O)c3ccccc3nc12,-71.5%
8,CCCCN(CCCC)/C(N)=N/c1nc(C)cc(C)n1,-80.2%
9,CCN(CC)CCCNC(=O)C1CCN(C(=O)c2cc3sccc3n2Cc2ccc(F)cc2)CC1,-2.11%
10,O=C(c1ccco1)N1CCN(C(=O)c2ccc(-c3ccc(Cl)cc3)o2)CC1,-78.8%
11,O=C(Cc1ncc(C(F)(F)F)cc1Cl)N1CCN(c2cccc(Cl)c2)CC1,-60.6%
12,FC(F)(F)Oc1ccc(NC(=S)NCc2ccccc2)cc1,4.62%
13,Cc1ccc(S(=O)(=O)N2CCN(CC(=O)N/N=C/c3ccc(C)o3)CC2)cc1,-38.9%
14,Cc1oc(-c2ccccc2Cl)nc1CS(=O)CC(=O)NC1CC1 (stereo not drawn),7.58%
15,CC1Oc2ccccc2N(CC(=O)NCc2ccccc2)C1=O (stereo not drawn),6.53%
16,CCOC(=O)C1(Cc2ccccc2)CCCN(C(=O)c2cn[nH]c2)C1 (stereo not drawn),13.4%
17,CN(c1ccc(C(=O)Nc2cccnc2)cc1)S(=O)(=O)c1ccccc1,-14.9%
18,Cc1cc(NC(=O)c2cccc(S(=O)(=O)N3c4ccccc4CC3C)c2)no1 (stereo not drawn),-7.3%
19,CCOC(=O)C1(CCOc2ccccc2)CCN(Cc2cnc(C)s2)CC1,-62.4%
20,S=C(Nc1ccc(Cl)cc1)N(CCCN1CCOCC1)Cc1cccs1,-32.4%

row,SMILES,"hERG current change (%, negative = inhibition) at 10uM"
1,O=C(Nc1ccc2c(c1)OCO2)N1CCN(C/C=C/c2ccccc2)CC1,-15.4%
2,CSc1ccccc1NC(=O)CN(C)C(=O)CCc1c[nH]c2ccccc12,0.0989%
3,Cc1sc2ncn(CC(=O)NCCCC(=O)N3CCN(Cc4ccc5c(c4)OCO5)CC3)c(=O)c2c1C,-6.94%
4,CCC1CCCCN1C(=O)CSc1nnc(CNC(=O)COc2ccc(Cl)cc2)o1 (stereo not drawn),-32.5%
5,CCN1CCCC1CNC(=O)c1cc2ccc(OC)cc2[nH]1 (stereo not drawn),-12.4%
6,CCOC(=O)N1CCN(C/C(C)=C/c2ccccc2)CC1,-25.1%
7,C=CCn1c(Sc2nnc(C)s2)nc2c1c(=O)[nH]c(=O)n2C,11.2%
8,CCn1cc(CN2CCC(n3nccc3NC(=O)C3CCCC3)CC2)c(C)n1,-12.4%
9,[O-][n+]1c2cc(C(F)(F)F)ccc2c2n1CCN=C2c1ccc(Cl)cc1,-55.6%
10,O=C(CNCc1ccccc1)Nc1ccc(Oc2ccccc2)cc1,-18.7%
11,CCOc1ccc(NC(=O)C(C)NC(=O)c2ccccc2Cl)cc1S(=O)(=O)N1CCCC1 (stereo not drawn),-14.3%
12,Cl.O=C(CN1CCN(C2CCCCC2)CC1)Nc1ccccc1N1CCCCC1,-66.2%
13,CCOc1ccc(C(=O)Nc2cc(-c3nc4ccccc4[nH]3)ccc2Cl)cc1[N+](=O)[O-],-29.1%
14,COCCCn1c(SCC(=O)Nc2ccc(C)cc2)nc2ccccc2c1=O,-2.1%
15,CCOC(=O)C1CCN(S(=O)(=O)c2ccc(Cl)nc2)CC1,-2.6%
16,O=C(N/N=C/c1ccncc1)c1cc(-c2ccc(Br)s2)[nH]n1,-12.4%
17,O=C(CSc1nnc(-c2cccnc2)n1Cc1ccccc1)NCc1ccco1,-1.17%
18,O=C(Nc1ccc(S(=O)(=O)N2CCCCCC2)cc1)c1ccc(Br)o1,-14.5%
19,CCCCC(=O)NC(=S)Nc1ccc(NC(=O)C(C)C)c(OC)c1,21.2%
20,O=C1N=C(N2CCOCC2)S/C1=C/c1cccs1,-5.52%

row,SMILES,"hERG current change (%, negative = inhibition) at 10uM"
1,Cc1ccc(C)c(-c2cc(C(=O)Nc3cccc(C(=O)O)c3)c3ccccc3n2)c1,20.3%
2,O=C(NCCNc1ccnc2cc(Cl)ccc12)c1ccccc1F,-66.4%
3,CCNC(=O)N1CCC(c2nc3ccccc3s2)CC1,10.3%
4,CCOc1ccc(-n2cnnn2)cc1S(=O)(=O)NCc1ccccc1,-71%
5,CC1CCCC(C)N1CCNC(=O)CCn1nc(-c2ccccc2)ccc1=O (stereo not drawn),-46.8%
6,Cc1ccccc1NC(=O)C1CCCN(S(=O)(=O)c2ccc3c(c2)C(C)(C)C(=O)N3C)C1 (stereo not drawn),6.82%
7,CCCC(C)NC(=O)C1CCN(S(=O)(=O)c2ccccc2)CC1 (stereo not drawn),-12%
8,Cc1ccccc1C(=O)N1CCC(C(=O)NC(C)c2ccc(-n3ccnc3)cc2)CC1 (stereo not drawn),-23%
9,Cc1ncc([N+](=O)[O-])n1CC(=O)Nc1ccc(F)cc1F,13.3%
10,Nn1c(N2CCCCC2)nc2ccccc21,6.16%
11,CCCc1nnc(NC(=O)CCC(=O)N2CCN(CCOc3ccc(C)cc3)CC2)s1,-51.2%
12,CC(C)Cn1nc(C(=O)NCc2ccccc2CN2CCCC2)c2ccccc2c1=O,-38.3%
13,Cc1cc(Cl)ccc1OCCCC(=O)NCCCn1ccnc1,-68.1%
14,CCCC(C)NC(=O)c1nc(-c2ccccc2)n(-c2ccccc2)n1 (stereo not drawn),-55.7%
15,C=CCN1C=C2C(=O)C(C)(OC(=O)C3CCCC3)C(=O)C=C2C=C1c1ccsc1 (stereo not drawn),-19.4%
16,CCn1c(C)nnc1SCC(=O)Nc1ccc(C(C)=O)cc1,11.5%
17,Cn1cc(/C(Cc2ccccc2)=N\O)c2ccccc21,4.78%
18,CC(=O)Nc1ccc2c(c1)ncn2-c1ccccc1,3.72%
19,O=C(NCCO)N1c2ccccc2Sc2ccccc21,5.99%
20,C=C(C)c1cccc(C(C)(C)NC(=O)N2CCN(CC)CC2)c1,7.13%
